Assay results taken from PubChem BioAssay (NCI).
This is part of a sample that, as a whole, favours compounds with a hit. Of some 83,000 tested, about 20% had one in any assay.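 How to read the values: 0–100, growth inhibition (40 = 60% inhibited); 0, no net growth; -100 to 0, cell death (-40 = 40% of starting cells died; -100 = all dead).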 Values without a mark were called inactive. Active and inactive are the calls of the source. How the source made its calls: active means growth percent below 10; inactive means the rest.

How the values were obtained:
Test in all cases: NCI-60 one-dose screen, 48 h (100 = growth as untreated, 0 = no growth, -100 = all killed)
[1] = tested on: SR leukemia; conditions: 10 µM unless noted
[2] = tested on: RPMI-8226 leukemia; conditions: 10 µM unless noted
[3] = tested on: OVCAR-8 ovarian; conditions: 10 µM unless noted
[4] = tested on: OVCAR-5 ovarian; conditions: 10 µM unless noted
[5] = tested on: OVCAR-4 ovarian; conditions: 10 µM unless noted
[6] = tested on: SK-OV-3 ovarian; conditions: 10 µM unless noted
[7] = tested on: IGROV1 ovarian; conditions: 10 µM unless noted
[8] = tested on: OVCAR-3 ovarian; conditions: 10 µM unless noted
[9] = tested on: NCI/ADR-RES ovarian; conditions: 10 µM unless noted
[10] = tested on: T-47D breast; conditions: 10 µM unless noted
[11] = tested on: BT-549 breast; conditions: 10 µM unless noted
[12] = tested on: MDA-MB-435 melanoma; conditions: 10 µM unless noted
[13] = tested on: SW-620 colon; conditions: 10 µM unless noted
[14] = tested on: MCF7 breast; conditions: 10 µM unless noted
[15] = tested on: HCT-116 colon; conditions: 10 µM unless noted
[16] = tested on: HCC-2998 colon; conditions: 10 µM
[17] = tested on: KM12 colon; conditions: 10 µM unless noted

Compound | growth [1] | growth [2] | growth [3] | growth [4] | growth [5] | growth [6] | growth [7] | growth [8] | growth [9] | growth [10] | growth [11] | growth [12] | growth [13] | growth [14] | growth [15] | growth [16] | growth [17]
COc1cccc(Nc2ncnn3ccc(CN4CC[C@@H](N)[C@H](O)C4)c23)c1 | 20.1% | 65.7% | 27.5% | 25.5% | 61% | -41.4% (active) | -19% (active) | 44.1% | 19.4% | -1.78% (active) | 48.3% | 75.6% | 88.4% | 58.8% | 21.9% | 77.1% | 14.1%
C=CC(=O)Nc1cc(Nc2nccc(-c3cn(C)c4ccccc34)n2)c(OC)cc1N(C)CCN(C)C | -24% (active) | -22% (active) | -25.4% (active) | -56.5% (active) | -13.5% (active) | 15.4% | -48.8% (active) | -55.3% (active) | -38.8% (active) | -60.8% (active) | -39.7% (active) | -93.9% (active) | -63.7% (active) | -61.3% (active) | -79.8% (active) | -86.4% (active) | -47.7% (active)
Cc1ccc(NC(=O)c2ccc(CN3CCN(C)CC3)cc2)cc1Nc1nc(-c2cccnc2)cs1 | -3.75% (active) | 13.2% | 34.5% | 98.7% | 62.6% | 75.3% | 62.3% | 79.6% | 55.7% | -9.37% (active) | 41.2% | 45.4% | 42.1% | 28.5% | 18.1% | 68.3% | 51.7%
COCc1c(-c2ccc(NC(=O)Nc3cc(C(F)(F)F)ccc3F)c(F)c2)c2c(N)ncnn2c1CN1CCOCC1 | -9.37% (active) | -33.1% (active) | -28.6% (active) | -18.3% (active) | -6.98% (active) | -34.8% (active) | -21.6% (active) | 6.05% (active) | -21.4% (active) | -27% (active) | -39.5% (active) | -68.8% (active) | -0.244% (active) | -22.9% (active) | -1.82% (active) | -52.1% (active) | -37.2% (active)
N#CC[C@H](C1CCCC1)n1cc(-c2ncnc3[nH]ccc23)cn1 | 2.14% (active) | 81.2% | 64.4% | 50.1% | 81.5% | 38.4% | 38% | 83% | 87.9% | 72% | 77.9% | 69.8% | 73.2% | 41.5% | 39.4% | 85.8% | 19.1%
Cc1ncc(-c2ccnc(Nc3ccc(S(C)(=O)=O)cc3)n2)n1C(C)C | -18.3% (active) | -0.427% (active) | 6.22% (active) | -0.123% (active) | 3.33% (active) | 11.6% | -10.8% (active) | 8.42% (active) | 1.79% (active) | -12.3% (active) | -11.4% (active) | -45.2% (active) | 0.356% (active) | 2.6% (active) | -0.0408% (active) | -15.6% (active) | -68.7% (active)
COc1cccc(NC(=O)Nc2ccc(Nc3ncnc4sc5c(c34)CCN(C(=O)CCl)C5)cc2)c1 | 77.8% | 93.3% | 84.4% | 103% | 126% | 93.8% | 82.6% | 104% | 102% | 86.6% | 99.1% | 109% | 102% | 87.3% | 93.5% | 115% | 98.1%
Cc1ccc(NC(=O)Nc2ccc(Nc3ncnc4sc5c(c34)CCOC5)cc2)cc1Cl | 89% | 105% | 91.9% | 114% | 121% | 73.4% | 99.1% | 102% | 106% | 58.5% | 101% | 103% | 133% | 82.8% | 101% | 112% | 105%
CCc1nc(C(N)=O)c(Nc2ccc(N3CCC(N4CCN(C)CC4)CC3)c(OC)c2)nc1NC1CCOCC1 | 1.01% (active) | 28.3% | 39.6% | 26.5% | 81.2% | 4.92% (active) | 4.12% (active) | 53.4% | 32% | 65.1% | 19.9% | 52.3% | 3.96% (active) | 25.6% | 5.33% (active) | 61.4% | 13.8%
Cc1cc(Nc2ncc(Cl)c(Nc3ccccc3S(=O)(=O)C(C)C)n2)c(OC(C)C)cc1C1CCNCC1 | -44.7% (active) | -56.7% (active) | -67.2% (active) | -96.6% (active) | -89.2% (active) | -32.2% (active) | -72.2% (active) | -96.4% (active) | -60.6% (active) | -77.7% (active) | -78.4% (active) | -100% (active) | -92.7% (active) | -73.7% (active) | -97.5% (active) | -93% (active) | -95.8% (active)
Cc1c(Cn2c(C)nc3c(C(=O)O)cc(N4CCOCC4)cc32)cccc1C(F)(F)F | 75.7% | 104% | 92.1% | 101% | 96.2% | 96% | 114% | 87.2% | 62.1% | 69.2% | 70.9% | 106% | 102% | 92.6% | 92.1% | 103% | 103%
CN1CCC(COc2cnc(-c3cccc(Cn4nc(-c5cccc(C#N)c5)ccc4=O)c3)nc2)CC1 | -9.84% (active) | 50.8% | 59.9% | 78.9% | 75.4% | 70.3% | 73.3% | 81.7% | 82.2% | -49.1% (active) | 63.4% | 53.8% | 45.6% | 60.3% | 22.5% | 80.7% | 33.7%
Cc1cc(-c2cc(O)ccc2Cl)cc2nnc(Nc3ccc(OCCN4CCCC4)cc3)nc12 | -35% (active) | -43.9% (active) | -63.6% (active) | -83.5% (active) | -81.9% (active) | -77.7% (active) | -60.2% (active) | -79.7% (active) | -69.3% (active) | -47.8% (active) | -50.7% (active) | -73.3% (active) | -74.8% (active) | -54.4% (active) | -57.5% (active) | -72.6% (active) | -76.2% (active)
CO[C@H]1C[C@@H]2CC[C@@H](C)[C@@](O)(O2)C(=O)C(=O)N2CCCC[C@H]2C(=O)O[C@H]([C@H](C)C[C@@H]2CC[C@@H](OC(=O)C(C)(CO)CO)[C@H](OC)C2)CC(=O)[C@H](C)/C=C(\C)[C@@H](O)[C@@H](OC)C(=O)[C@H](C)C[C@H](C)\C=C/C=C/C=C/1C | 3.69% (active) | 11.4% | 22.3% | 47.1% | 28.2% | 20.4% | 11.4% | 33.5% | 45.9% | -6.15% (active) | 0.892% (active) | 33.1% | 42.7% | 5.53% (active) | 23.8% | 41.6% | 34.1%
CC(=O)c1c(C)c2cnc(Nc3ccc(N4CCNCC4)cn3)nc2n(C2CCCC2)c1=O | -18.7% (active) | 28.2% | 52.3% | 37.8% | 62% | 36.5% | 27.2% | 74.6% | 72.4% | 55.7% | 50.5% | 45.5% | 27.3% | 27.4% | 10.6% | 57.3% | 11.3%
Cn1nccc1Nc1nccc(-c2ccn([C@H](CO)c3ccc(Cl)c(F)c3)c(=O)c2)n1 | 112% | 113% | 104% | 46.9% | 98.8% | 119% | 82% | 115% | 89.7% | 104% | 93.6% | 55.4% | 62.7% | 93.1% | 52.5% | 36.9% | 82.8%
CN1CCN(c2nc(C3=C(c4c[nH]c5ccccc45)C(=O)NC3=O)c3ccccc3n2)CC1 | 68.7% | 97.8% | 66.9% | 25.1% | 71.9% | 87.1% | 75.4% | 110% | 85.1% | 102% | 91% | 41.8% | 48.4% | 95.1% | 32.4% | 19.2% | 36.1%
COc1cc(Nc2c(C#N)cnc3cc(OCCCN4CCN(C)CC4)c(OC)cc23)c(Cl)cc1Cl | 31.5% | 59.3% | 42.9% | 22.8% | 56% | 44.3% | 6.33% (active) | 77.9% | 78.6% | 59.4% | 85.2% | 31.1% | 37% | 58.3% | 23.3% | 26.9% | 32.9%
